Bioassay records as filed in PubChem.
KB-3-1 tox – kills parental KB-3-1 adenocarcinoma cells. KB-3-1 viability, CellTiter-Glo ATP luminescence, 72 h. Potency, µM (titrated, usually from 46.1 µM), most hits filed as cytotoxic. hit rate 1.4% among 400,000. AID 1347075; also: % is scaled to controls: 0 for no effect and ±100 for the full control effect; nearly all actives have a fitted effect of over 60% in size
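Using CellTiter-Glo luminescence, growth of non-resistant KB-3-1 adenocarcinoma cells is assessed 72 h after pin-tool compound addition at 37 °C. Normalized responses across the concentration series yield fitted curves.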
MCF10A rerep – induces DNA re-replication in MCF 10a normal breast cells | hit rate 2.9% among 350,000 | MCF 10A DNA re-replication, Hoechst nuclear intensity, 48 h | Potency, µM (series often up to 46.1 µM), inactives show at the top dose activity, positive = re-replication, most hits filed as activators; also: % of control where 0% means no effect; nearly all actives have a fitted effect of over 50% in size
KB-V1 MDR tox – kills drug-selected multidrug resistant KB-V1 cells | Potency, µM (top dose mostly 46.1 µM), actives largely listed as cytotoxic | hit rate 3.4% among 400,000 | KB-V1 MDR cells viability, CellTiter-Glo, 72 h; also: % is scaled to controls: 0 for no effect and ±100 for the full control effect; nearly all actives have a fitted effect of over 60% in size
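Cytotoxicity via CellTiter-Glo luminescence after 72 h compound exposure at 37 degrees C. Cells: drug-selected KB-V1 line, DMEM phenol-red free plus 10% FBS. Compounds tested at multiple concentrations; normalized data fitted to concentration-effect curves.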
ELG1 repair inh – inhibitors of ELG1-dependent DNA repair in HEK293T cells; Potency, µM (series often up to 46.1 µM), for the others: at the top dose activity change, negative = inhibition, most hits filed as inhibitors; hit rate 2.3% among 330,000; HEK293T ELG1-luciferase reporter, luminescence, 16 h; DNA damage induced by 5-fluorouridine; AID 504467; also: % is scaled to controls: 0 for no effect and ±100 for the full control effect; nearly all actives have a fitted effect of over 55% in size
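Luminescence from the luciferase reporter, measured 30 min after ONE-Glo reagent at room temperature, was the read-out. Beforehand, 2,000 cells per well were exposed for 16 hr at 37 °C to 5-fluorouridine together with compound or vehicle.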
SW480 rereplic – DNA re-replication induction in SW480 cells | Potency, µM (highest dose often 46.1 µM), without a hit: at the top dose re-replication activation, actives largely listed as activators | hit rate 1.8% among 340,000 | SW480 DNA re-replication, Hoechst DNA content imaging, 48 h; also: % of control where 0% means no effect; nearly all actives have a fitted effect of over 55% in size
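SW480 cells exposed to compounds for 48 hr at 37 C, 5% CO2, then Hoechst-stained 40 min. Nuclear DNA content imaged by fluorescence scanning (405 nm excitation, 500-530 nm emission); re-replication scored as increased high-intensity nuclei.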
ELG1 FLuc counter – luciferase inhibition in cell-free luciferin readout for ELG1 hits | cell-free firefly luciferase luminescence counter-screen, ViewLux | hit rate 3% among 350 | Potency, µM (top dose mostly 46.1 µM), inactives show at the top dose activity change, negative = inhibition, usual class: inhibitors | shares compounds with ELG1 repair inh | AID 624247; also: % is scaled to controls: 0 for no effect and ±100 for the full control effect
ELG1-Luc inh – inhibits ELG1-dependent DNA repair in HEK293T cells, confirmed; shares compounds with ELG1 repair inh; HEK293T ELG1-luciferase levels, luminescence; cells co-treated with 5-fluorouridine; Potency, µM (titrated, usually from 46.1 µM), inactives show at the top dose activity change, negative = inhibition, most hits filed as inhibitors; hit rate 68% among 670; also: % is scaled to controls: 0 for no effect and ±100 for the full control effect; nearly all actives have a fitted effect of over 55% in size
ELG1 MMS Luc – confirmation of human ELG1 repair inhibitors, MMS stimulated; shares compounds with ELG1 repair inh; HEK293T luciferase-tagged ELG1 level, MMS stimulated; Potency, µM (highest dose often 46.1 µM), inactives show at the top dose activity change, negative = inhibition, hits mostly inhibitors; hit rate 53% among 670; also: % is scaled to controls: 0 for no effect and ±100 for the full control effect; nearly all actives have a fitted effect of over 60% in size
ELG1 5FU viab – confirmation of ELG1 repair inhibitors: viability with 5FU; shares compounds with ELG1 repair inh; cell viability with 5-FU, ELG1-dependent repair; Potency, µM (top dose mostly 46.1 µM), inactives show at the highest dose activity change, negative = viability loss, actives largely listed as cytotoxic; 670 tested, under 10 active;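 also: ELG1-luc HEK293T cells cotreated with 5-fluorouridine at 10 µM final; viability measured 16 h after compound addition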
ELG1 MMS viab – confirmation of ELG1 repair inhibitors: viability with MMS; shares compounds with ELG1 repair inh; Cell viability with MMS, ELG1-dependent DNA repair; Potency, µM (highest dose often 46.1 µM), for inactives: top-dose activity change, negative = viability loss, usual class: cytotoxic; hit rate 33% among 670;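 also: ELG1-luc HEK293T cells co-treated with 10 µM MMS; viability read 16 h after compound addition; % is scaled to controls: 0 for no effect and ±100 for the full control effect; nearly all actives have a fitted effect of over 60% in size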
ELG1 unstim viab – unstimulated viability counter-screen for ELG1 repair hits | shares compounds with ELG1 repair inh | cell viability counter-screen, unstimulated, luminescence | Potency, µM (doses to about 45.9 µM), for inactives: top-dose activity change, negative = loss of viability, most hits filed as cytotoxic | hit rate 8% among 900 | AID 624252;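 also: compound exposure lasted 16 hours before reading; % is scaled to controls: 0 for no effect and ±100 for the full control effect; nearly all actives have a fitted effect of over 55% in size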
FLuc biochem – inhibits purified firefly luciferase, counter-screen for ELG1 hits. Potency, µM (doses to about 57.5 µM), for inactives: at the highest dose activity, negative = inhibition, most hits filed as inhibitors. AID 624253. hit rate 10% among 350. shares compounds with ELG1 repair inh. purified firefly luciferase, luminescence counter-screen; also: % is scaled to controls: 0 for no effect and ±100 for the full control effect
Active calls of the source: *; i = inactive; ? = inconclusive; . = not tested or not shown; [ ] = another dose, or the depositor's remark. In the library only some 8.1% were active in any assay of this set; here they are far more common. Calls follow the shape of the dose curve; as a rule, active = well fitted curve in the direction sought with a large enough effect; inconclusive = small, poorly fitted or top-dose-only effect, or another doubt; inactive = no such curve, though single readings can be large; an effect the other way counts as inactive or inconclusive. Potency is read from the fitted curve at half-maximal effect.

SMILES | KB-3-1 tox | MCF10A rerep | KB-V1 MDR tox | ELG1 repair inh | SW480 rereplic | ELG1-Luc inh | ELG1 MMS Luc | ELG1 5FU viab | ELG1 MMS viab | ELG1 unstim viab | others
c1ccc(CC2CCN(c3nnnn3-c3ccccc3)CC2)cc1 | i | -12.1% | i | -5.0% | -11.5% | . | . | . | . | .
Cc1nnc(SCC(=O)Nc2cccnc2Cl)s1 | i | -2.2% | i | -2.9% | -273.1% | . | . | . | . | .
Cc1ccc2oc(NC(=O)N3CCOCC3)cc(=O)c2c1 | i | 21.2% | ? | 3.55µM* | 16.7% | 18.6% | 14.9% | -2.8% | -5.5% | -12.7%
CC(C)(C)OC(=O)NCc1ccc(NC(=O)c2nc[nH]c2C(=O)NCCCNC(=O)c2[nH]cnc2C(=O)Nc2ccc(CNC(=O)OC(C)(C)C)cc2)cc1 | i | ? | i | 1.83µM* | ? | 2.23µM* | 12.5µM* | ? | 25µM* | ?
CCCCOc1ccc(C(=O)Nc2nc3c(s2)CC(C)CC3)cc1 (centres undefined) | i | . | i | . | . | . | . | . | . | .
Cc1ccc(-c2csc(=Nc3cccnc3)n2CCCn2ccnc2)cc1C | 16.4µM* | ? | 7.31µM* | 2.91µM* | -1.1% | 3.97µM* | 6.29µM* | -2.7% | 9.97µM* | 22.3µM* | ELG1 FLuc counter=?;FLuc biochem=1.0%
CCCCN(CC)C(=O)CSc1nc2n[nH]c(C)c2c(=N)n1-c1cccc(C)c1 | i | 10.5% | ? | ? | ? | . | . | . | . | .
COc1ccc(Nc2nc(-c3ccncc3)nc3ccccc23)cc1 | i | ? | ? | 2.91µM* | 18.4µM* | 5µM* | ? | ? | -12.3% | ? | ELG1 FLuc counter=3.6%;FLuc biochem=-7.4%
Fc1ccc(CSc2nnc(-c3cnccn3)n2Cc2ccco2)cc1 | i | 3.3% | i | 21.5% | -2.1% | . | . | . | . | .
COc1ccc(C(=O)Nc2nc(-c3ccccn3)cs2)cc1S(=O)(=O)N1CCOCC1 | i | 5.6% | i | 4.11µM* | 0.0% | 12.5µM* | 22.3µM* | -1.5% | 28.1µM* | ?
